Inconclusive results are not listed. Activity calls are given as the source filed them.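 Rule for the calls, unless noted: active = efflux inhibition above 0.42, the validation set average plus 4 SD; inconclusive = no clear call, values can overlap the other calls; inactive = the rest.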

Experimental findings from PubChem BioAssay are described below.

Experiment [1] in a line: yeast TOR pathway RPL19A-GFP modulators, primary screen, cell-based, S. cerevisiae, multiplex flow cytometry (AID 1862; in the data active = percent of DMSO control GFP below about 86%;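 note: lower values mimic rapamycin by blocking the RPL19A rise seen in DMSO cells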). As to conditions: S. cerevisiae RPL19A-GFP strain, flow cytometry fluorescence, 3 h; at 10 µM; stronger effect = lower value.
Experiment [2] is described as follows: modulators of MEP2-GFP levels in yeast, primary screen, S. cerevisiae, multiplex flow cytometry (AID 1867;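 active = GFP response, as percent of the DMSO control, above the screen-wide mean plus 3 SD, about 139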;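 note: median GFP channel fluorescence of barcode-gated MEP2-GFP cells measured by flow cytometry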). Particulars: S. cerevisiae MEP2-GFP strain, 3 h, at 10 µM, stronger effect = higher value, 100% means same as DMSO wells.
The nature of experiment [3]: modulators of CIT2-GFP expression in yeast, primary screen, S. cerevisiae, GFP fusion, multiplex flow cytometry (AID 1870;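 active = percent response above a set limit, the screen-wide mean plus 3 SD, cut at about 130% in these data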;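 note: barcoded CIT2-GFP strain pooled with four other GFP strains with rapamycin as positive control; median GFP fluorescence per well over plate mean of DMSO wells so 100% = DMSO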). As to conditions: 3 h, at 10 µM, stronger effect = higher value.
Experiment [4] is described as follows: modulators of LAP4-GFP expression in yeast, primary screen, S. cerevisiae, multiplex flow cytometry (AID 1873;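 active = GFP signal, as percent of the solvent control, above the screen mean plus 3 SD, about 149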). As to conditions: 3 h, at 10 µM, stronger effect = higher value.
The nature of experiment [5]: modulators of AGP1-GFP expression in yeast TOR pathway, primary screen, cell-based, multiplex flow cytometry, S. cerevisiae (AID 1887;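 active = GFP signal above the screen-wide mean plus 3 SD, that is over about 124.5% of the solvent control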;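 note: AGP1-GFP fusion strain of S. cerevisiae within a five-strain barcoded multiplex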). As to conditions: 3 h, at 10 µM, stronger effect = higher value.
Experiment [6] in a line: inhibitors of CD8+ T cell-vesicle binding, pilot screen, LFA-1/ICAM-1 modulator project, MLPCN validation set, flow cytometry (AID 2523;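 active = response below a set limit, under 55% cells CD8-positive and vesicle-bound, and CD8 cells' 90th-percentile brightness under 279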;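 for vesicle binding response: mean PE anti-B7-1 fluorescence of CD8+ cells relative to row control; 100% = QL9-loaded vesicles with DMSO vehicle in the same plate row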). Particulars: 2C mouse CD8+ T cells, at 7 µM, stronger effect = lower value; double positive events: measured here: CD8+/vesicle+ event percentage.
Experiment [7] deals with Integrin beta-1 (Homo sapiens) + Integrin alpha-4 (Homo sapiens) (UniProt P13612+P05556). Kind of experiment: inhibition of HUTS-21 binding to VLA-4, pilot screen, VLA-4 allosteric modulator project, U937 cells, HUTS-21 mAb, flow cytometry, validation set (AID 2674;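 active = inhibition above 50%, about 3 SD of the validation set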;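 note: antibody binding induced by the VLA-4 ligand LDV present at three times its Kd; 0% = LDV ligand with antibody and no compound and 100% = antibody without LDV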). As to conditions: HUTS-21 LIBS mAb binding, at 6.7 µM, stronger effect = higher value, binding induced by LDV ligand.
Chain of Integrin beta-1 (Homo sapiens) + Integrin alpha-4 (Homo sapiens) (P05556 whole entry, looked up): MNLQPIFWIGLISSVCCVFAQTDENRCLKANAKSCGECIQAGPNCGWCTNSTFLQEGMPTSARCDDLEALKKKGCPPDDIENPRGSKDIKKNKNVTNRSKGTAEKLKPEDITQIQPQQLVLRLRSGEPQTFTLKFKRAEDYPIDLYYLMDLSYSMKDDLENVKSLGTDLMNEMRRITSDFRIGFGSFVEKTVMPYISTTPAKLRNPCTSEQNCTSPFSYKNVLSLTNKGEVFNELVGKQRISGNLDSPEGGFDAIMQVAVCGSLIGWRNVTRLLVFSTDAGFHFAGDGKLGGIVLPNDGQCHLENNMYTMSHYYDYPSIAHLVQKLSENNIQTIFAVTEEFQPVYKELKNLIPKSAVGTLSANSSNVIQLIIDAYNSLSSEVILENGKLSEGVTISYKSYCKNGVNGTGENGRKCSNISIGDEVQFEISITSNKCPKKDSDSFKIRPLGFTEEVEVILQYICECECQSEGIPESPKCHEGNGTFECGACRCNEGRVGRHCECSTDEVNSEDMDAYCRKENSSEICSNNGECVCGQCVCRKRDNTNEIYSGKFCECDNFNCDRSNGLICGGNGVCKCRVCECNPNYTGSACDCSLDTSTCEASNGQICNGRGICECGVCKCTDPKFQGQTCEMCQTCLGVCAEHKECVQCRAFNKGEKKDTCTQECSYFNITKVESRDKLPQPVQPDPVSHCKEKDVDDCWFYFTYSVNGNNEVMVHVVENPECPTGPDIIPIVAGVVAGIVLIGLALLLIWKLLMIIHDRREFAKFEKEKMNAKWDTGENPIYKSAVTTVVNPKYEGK
Chain of Integrin beta-1 (Homo sapiens) + Integrin alpha-4 (Homo sapiens) (P13612 whole entry, looked up): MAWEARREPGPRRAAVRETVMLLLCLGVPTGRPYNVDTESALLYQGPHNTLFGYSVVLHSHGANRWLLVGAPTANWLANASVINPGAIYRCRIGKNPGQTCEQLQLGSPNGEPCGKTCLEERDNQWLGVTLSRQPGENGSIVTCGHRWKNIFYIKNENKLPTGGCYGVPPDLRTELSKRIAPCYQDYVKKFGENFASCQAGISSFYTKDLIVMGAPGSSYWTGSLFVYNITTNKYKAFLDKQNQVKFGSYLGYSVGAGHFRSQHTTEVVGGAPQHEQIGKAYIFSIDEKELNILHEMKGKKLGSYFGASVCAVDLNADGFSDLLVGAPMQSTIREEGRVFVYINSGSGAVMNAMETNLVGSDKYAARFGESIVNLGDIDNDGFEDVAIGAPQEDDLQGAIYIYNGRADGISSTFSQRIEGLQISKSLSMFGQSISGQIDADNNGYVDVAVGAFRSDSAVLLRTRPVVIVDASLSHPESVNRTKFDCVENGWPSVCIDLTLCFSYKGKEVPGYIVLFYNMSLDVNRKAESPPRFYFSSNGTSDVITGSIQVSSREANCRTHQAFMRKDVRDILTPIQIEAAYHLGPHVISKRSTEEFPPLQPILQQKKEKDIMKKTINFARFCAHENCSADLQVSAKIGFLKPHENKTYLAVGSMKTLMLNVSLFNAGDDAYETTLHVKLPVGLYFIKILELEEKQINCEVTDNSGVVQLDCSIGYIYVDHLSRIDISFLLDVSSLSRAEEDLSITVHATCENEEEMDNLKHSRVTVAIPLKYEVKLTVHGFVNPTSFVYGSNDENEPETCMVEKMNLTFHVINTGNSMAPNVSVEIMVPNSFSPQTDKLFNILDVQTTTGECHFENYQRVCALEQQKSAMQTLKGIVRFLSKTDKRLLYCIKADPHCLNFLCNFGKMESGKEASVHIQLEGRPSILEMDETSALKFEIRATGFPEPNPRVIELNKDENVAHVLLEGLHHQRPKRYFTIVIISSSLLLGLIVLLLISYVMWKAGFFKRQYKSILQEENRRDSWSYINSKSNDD

Experiment [8] is described as follows: superoxide lowering in aged yeast cells, pilot screen, validation compound set (AID 2706;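 active = superoxide response below 65% of plate, a cut near 3 SD across the whole screen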;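 note: yeast exposed to compound for one week at 30 degrees C before staining; 100% = mean of all compound wells on the same plate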). Particulars: S. cerevisiae aging, superoxide DHE fluorescence; at 10 µM, stronger effect = lower value.
The target of experiment [9] is Beta-adrenergic receptor kinase 1 (Homo sapiens) (UniProt P25098). The experiment can be described thus: GRK2 binders displacing RNA aptamer, biochemical, validation, human GRK2, bead flow cytometry (AID 488806;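 active = aptamer binding inhibition above 30%, about 3 SD of noise from non-fluorescent compounds; inactive = inhibition at or below 30%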). Particulars: bead-bound GRK2, FAM-aptamer displacement, at 10 µM, stronger effect = higher value.
Chain of Beta-adrenergic receptor kinase 1 (Homo sapiens) (P25098 whole entry, looked up): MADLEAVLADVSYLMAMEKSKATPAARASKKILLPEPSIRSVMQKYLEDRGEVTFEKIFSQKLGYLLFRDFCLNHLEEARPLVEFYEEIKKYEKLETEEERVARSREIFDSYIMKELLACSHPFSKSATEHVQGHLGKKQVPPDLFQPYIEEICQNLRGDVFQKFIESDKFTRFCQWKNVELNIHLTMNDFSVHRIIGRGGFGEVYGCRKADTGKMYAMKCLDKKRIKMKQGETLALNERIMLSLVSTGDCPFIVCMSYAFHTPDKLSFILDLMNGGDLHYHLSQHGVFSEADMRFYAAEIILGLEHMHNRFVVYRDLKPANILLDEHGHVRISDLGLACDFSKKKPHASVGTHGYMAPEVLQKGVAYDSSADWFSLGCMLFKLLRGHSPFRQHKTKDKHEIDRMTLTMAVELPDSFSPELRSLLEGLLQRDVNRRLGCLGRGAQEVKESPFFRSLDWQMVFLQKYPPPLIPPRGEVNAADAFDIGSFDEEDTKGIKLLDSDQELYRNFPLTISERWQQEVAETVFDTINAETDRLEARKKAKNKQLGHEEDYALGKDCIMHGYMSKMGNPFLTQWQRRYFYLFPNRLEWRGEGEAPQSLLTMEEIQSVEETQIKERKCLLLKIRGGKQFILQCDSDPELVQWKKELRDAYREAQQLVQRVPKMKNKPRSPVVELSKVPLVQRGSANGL
Experiment [10] deals with AP-2 complex subunit beta (Homo sapiens) (UniProt P63010). Kind of experiment: inhibitors of arrestin peptide binding to AP2, pilot screen, biochemical, validation set, GST-AP2 beads, flow cytometry (AID 504541;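 active = inhibition above 54%, about 3 SD of non-fluorescent compounds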;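 note: AP2 carries R879A mutation and is captured from E. coli lysate; bead-bound FITC arrestin peptide fluorescence measuring arrestin peptide binding to AP2; 0% = DMSO wells and 100% = excess unlabeled arrestin peptide control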). Particulars: FITC arrestin peptide, at 10 µM, stronger effect = higher value, AP2 beta2 appendage fragment, R879A mutant.
Chain of AP-2 complex subunit beta (Homo sapiens) (P63010 whole entry, looked up, the tested form may be a part, one chain of several): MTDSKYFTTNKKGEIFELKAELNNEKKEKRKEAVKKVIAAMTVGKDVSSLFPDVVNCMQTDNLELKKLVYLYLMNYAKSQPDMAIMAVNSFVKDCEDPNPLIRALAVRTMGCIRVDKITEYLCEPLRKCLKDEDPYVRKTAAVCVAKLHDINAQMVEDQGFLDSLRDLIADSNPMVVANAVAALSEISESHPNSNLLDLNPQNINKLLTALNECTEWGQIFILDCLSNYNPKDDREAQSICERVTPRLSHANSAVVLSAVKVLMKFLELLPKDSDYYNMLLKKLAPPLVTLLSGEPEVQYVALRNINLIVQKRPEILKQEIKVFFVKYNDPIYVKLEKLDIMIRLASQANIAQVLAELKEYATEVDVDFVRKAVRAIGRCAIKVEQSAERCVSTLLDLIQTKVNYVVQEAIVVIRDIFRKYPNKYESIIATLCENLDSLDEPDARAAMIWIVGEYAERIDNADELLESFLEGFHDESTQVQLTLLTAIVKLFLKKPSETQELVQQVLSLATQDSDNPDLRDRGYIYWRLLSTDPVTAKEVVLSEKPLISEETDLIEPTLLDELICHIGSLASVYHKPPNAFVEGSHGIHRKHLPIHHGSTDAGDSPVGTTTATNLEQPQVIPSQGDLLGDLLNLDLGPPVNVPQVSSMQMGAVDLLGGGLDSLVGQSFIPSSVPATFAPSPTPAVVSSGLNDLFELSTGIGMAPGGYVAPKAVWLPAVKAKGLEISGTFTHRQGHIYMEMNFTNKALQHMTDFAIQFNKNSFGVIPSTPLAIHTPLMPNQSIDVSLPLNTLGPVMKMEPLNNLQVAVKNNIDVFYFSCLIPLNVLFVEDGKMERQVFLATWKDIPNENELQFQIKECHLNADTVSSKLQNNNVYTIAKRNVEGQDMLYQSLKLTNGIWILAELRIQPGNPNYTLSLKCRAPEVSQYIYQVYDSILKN
The nature of experiment [11]: yeast V-ATPase proton transport modulators, S. cerevisiae, pHLuorin, HTS validation (AID 504600; in the data active = response above about 15%;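 note: plate controls were DMSO for no effect and reference compound for full effect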). As to conditions: S. cerevisiae pHLuorin cytosolic pH, at 10 µM, stronger effect = higher value.
The subject of experiment [12] is anti-desmoglein-3 scFv antibody binding to human DSG3. Kind of experiment: inhibitors of anti-DSG3 scFv binding to DSG3, pilot screen, biochemical, validation compound set, bead-based, flow cytometry (AID 588368;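 active = binding below the plate cutoff, the plate median minus 3 SD, with a reading above zero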;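 note: signal is the median channel fluorescence of bead-bound GFP antibody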). As to conditions: Protein G beads, DSG3-Fc, scFv-GFP binding, at 10 µM, stronger effect = lower value.
The nature of experiment [13]: inhibitors of fungal efflux pumps CDR1, CDR2, MDR1, pilot screen, validation compound set, multiplex, phenotypic (AID 588506).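 Note: Nile Red retained in cells so higher fluorescence means more efflux inhibition; 0 = negative control wells and 1 = enniatin B 25 µM full block.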 As to conditions: S. cerevisiae pump-expressing triplex, Nile Red efflux flow cytometry; at 10 µM; stronger effect = higher value; the pumps come from Candida albicans.
Experiment [14] deals with ATP-binding cassette sub-family B member 6 (Homo sapiens) (UniProt Q9NP58). Kind of experiment: ABCB6 transporter inhibitors, pilot screen, K562-ABCB6 cells, flow cytometry, validation set (AID 588550;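 active = inhibition above the screen-wide mean plus 3 SD, about 51%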;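 note: 0% = DMSO wells and 100% = benzethonium chloride 70 µM positive control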). As to conditions: K562-ABCB6 porphyrin accumulation, 1 h, at 10 µM, stronger effect = higher value.
Chain of ATP-binding cassette sub-family B member 6 (Homo sapiens) (Q9NP58 whole entry, looked up): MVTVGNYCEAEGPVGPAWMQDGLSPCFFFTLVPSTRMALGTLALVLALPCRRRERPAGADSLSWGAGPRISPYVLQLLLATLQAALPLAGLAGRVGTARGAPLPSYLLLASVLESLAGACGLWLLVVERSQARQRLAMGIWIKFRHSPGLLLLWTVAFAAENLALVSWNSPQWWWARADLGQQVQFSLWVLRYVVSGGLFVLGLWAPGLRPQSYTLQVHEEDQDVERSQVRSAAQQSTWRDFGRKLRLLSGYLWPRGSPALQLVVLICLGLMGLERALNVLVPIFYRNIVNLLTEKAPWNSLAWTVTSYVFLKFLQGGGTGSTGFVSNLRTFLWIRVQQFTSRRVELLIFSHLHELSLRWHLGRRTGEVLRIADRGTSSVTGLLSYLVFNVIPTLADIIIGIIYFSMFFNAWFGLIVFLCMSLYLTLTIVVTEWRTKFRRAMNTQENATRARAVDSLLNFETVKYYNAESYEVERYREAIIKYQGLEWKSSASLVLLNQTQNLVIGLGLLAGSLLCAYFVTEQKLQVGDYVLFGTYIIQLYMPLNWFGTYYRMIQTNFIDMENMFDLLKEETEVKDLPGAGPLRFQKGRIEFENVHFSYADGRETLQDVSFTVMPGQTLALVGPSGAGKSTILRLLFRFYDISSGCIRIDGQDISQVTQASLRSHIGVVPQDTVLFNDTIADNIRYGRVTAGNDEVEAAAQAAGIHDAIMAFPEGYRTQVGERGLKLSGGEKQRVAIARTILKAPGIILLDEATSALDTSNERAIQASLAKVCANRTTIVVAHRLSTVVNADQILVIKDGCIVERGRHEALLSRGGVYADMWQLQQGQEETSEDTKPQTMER
Experiment [15] can be described thus: promoters of myeloid differentiation in arrested cells, primary screen, cell-based, GFP/MAC1 double positive, flow cytometry, validation set (AID 588685;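 active = differentiation response of at least 50%, scaled between solvent and reference control, from cells with both markers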;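 note: compound exposure lasts four days before antibody staining and flow analysis; 0% = DMSO wells and 100% = 5 µM fulvestrant positive control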). Particulars: ER-HoxA9 marrow cells, stronger effect = higher value, normalized: vehicle 0, fulvestrant 100.

As for `Cc1ncc([N+](=O)[O-])n1CC(O)CCl` (stereo not given), the percent of DMSO control GFP in [1] was 101% (inactive). Also, the figures for the GFP response vs DMSO in experiment [2] and in experiment [4] were 103% (inactive) and 104% (inactive), respectively. In experiment [3], the percent response of DMSO control is 102% (inactive). The GFP response, % of DMSO in [5] was 100% (inactive). The compound further showed a double positive events in experiment [6] of 59.5%. Further, the vesicle binding response in experiment [6] is 193% (inactive). In addition, the figures for the inhibition in experiment [7], in experiment [10] and in experiment [14] were 7.22% (inactive), 24.7% (inactive) and 8% (inactive), respectively. Besides, in experiment [8], the superoxide response (% of plate) is 101% (inactive). In addition, the aptamer binding inhibition in experiment [9] was 4% (inactive). Further, in experiment [11], the response was -1.86% (inactive). Further, the binding (% of control) in experiment [12] was 105% (inactive). The efflux inhibition (fraction of control) in experiment [13] is -0.09 (inactive). In addition, the differentiation response in experiment [15] was -0.2% (inactive).
As to `O=C(CC(C(=O)O)c1c[nH]c2ccccc12)c1ccccc1` (stereo not given), in experiment [1], the percent of DMSO control GFP was 101% (inactive). Moreover, the GFP response vs DMSO is 109% (inactive) in experiment [2] and 103% (inactive) in experiment [4]. Besides, in [3], the percent response of DMSO control is 98.8% (inactive). Moreover, the GFP response, % of DMSO in experiment [5] is 96.3% (inactive). Further, the double positive events in [6] worked out at 58.5%. The vesicle binding response in experiment [6] is 147% (inactive). Moreover, the inhibition in experiment [7] was 10% (inactive); in experiment [10] it was 11.2% (inactive); in experiment [14], 3% (inactive). For the same compound, the superoxide response (% of plate) in experiment [8] is 92.2% (inactive). In addition, the aptamer binding inhibition in experiment [9] is 4% (inactive). For the same compound, in experiment [11], the response is -1.72% (inactive). Further, the binding (% of control) in [12] is 102% (inactive). For the same compound, in [13], the efflux inhibition (fraction of control) is 0.03 (inactive). For the same compound, the differentiation response in experiment [15] is -5.05% (inactive).
For `Cc1nc(C)c(C)nc1C`, in experiment [1], the percent of DMSO control GFP was 101% (inactive). The GFP response vs DMSO in experiment [2] was 101% (inactive); in [4], 100% (inactive). In experiment [3], the percent response of DMSO control is 102% (inactive). In experiment [5], the GFP response, % of DMSO was 103% (inactive). Besides, the double positive events in experiment [6] was found to be 64.7%. The vesicle binding response in experiment [6] was 132% (inactive). Further, the inhibition in [7] was 12.8% (inactive); in [10], 31.6% (inactive); in experiment [14], 8% (inactive). Also, the superoxide response (% of plate) in experiment [8] was 104% (inactive). Further, in experiment [9], the aptamer binding inhibition is -3% (inactive). In addition, the response in experiment [11] was -7.78% (inactive). Moreover, in experiment [12], the binding (% of control) is 103% (inactive). The efflux inhibition (fraction of control) in [13] was 0.25 (inactive). Moreover, in experiment [15], the differentiation response was 3.03% (inactive).
`O=C(Nc1cccc(Cl)c1)N1CCN2C(=O)c3ccccc3C12c1ccccc1` (stereo not given): in experiment [1], the percent of DMSO control GFP was 100% (inactive). In addition, the results for the GFP response vs DMSO in [2] and in experiment [4] were 98.9% (inactive) and 92.3% (inactive), respectively. For the same compound, the percent response of DMSO control in [3] was 96.9% (inactive). Besides, in experiment [5], the GFP response, % of DMSO is 96.3% (inactive). In addition, the double positive events in experiment [6] turned out to be 58.4%. Moreover, the vesicle binding response in experiment [6] was 153% (inactive). Besides, the inhibition in experiment [7] was 0.69% (inactive); in experiment [10], 0.48% (inactive); in [14], 7% (inactive). Besides, in [8], the superoxide response (% of plate) is 92.6% (inactive). Further, the aptamer binding inhibition in experiment [9] is 3% (inactive). Further, the response in [11] is 2.99% (inactive). The binding (% of control) in experiment [12] was 102% (inactive). Further, in experiment [13], the efflux inhibition (fraction of control) was 0.29 (inactive). The differentiation response in experiment [15] was -13.1% (inactive).
On to `C#C[C@]1(O)CC[C@H]2[C@@H]3CCC4=C(CCC(=O)C4)[C@H]3CC[C@@]21C`, for which the percent of DMSO control GFP in [1] is 97.1% (inactive). The values for the GFP response vs DMSO in experiment [2] and in experiment [4] were 92.8% (inactive) and 129% (inactive), respectively. Further, the percent response of DMSO control in experiment [3] was 94.9% (inactive). The GFP response, % of DMSO in experiment [5] was 98.7% (inactive). In addition, the double positive events in experiment [6] was determined as 55.6%. In [6], the vesicle binding response was 188% (inactive). The inhibition in experiment [7] was 2.56% (inactive); in experiment [10], 1.1% (inactive); in [14] it was 7% (inactive). Moreover, the superoxide response (% of plate) in [8] is 95.1% (inactive). Moreover, the aptamer binding inhibition in [9] is 2% (inactive). Moreover, the response in experiment [11] was 5.28% (inactive). For the same compound, the binding (% of control) in experiment [12] is 102% (inactive). In addition, the efflux inhibition (fraction of control) in experiment [13] is -0.2 (inactive). Besides, in [15], the differentiation response was -0.2% (inactive).
